AmpC inh no det: Promiscuous and Specific Inhibitors of AmpC Beta-Lactamase (assay without detergent); AmpC nitrocefin hydrolysis, absorbance 480 nm, no detergent; Potency, µM (doses to about 28.7 µM), for the others: at the highest dose activity change, negative = inhibition; actives 1.8% (n = 71,000); AID 585, 2007; note: % of control where 0% means no effect
Target sequence (P00811 whole entry, looked up): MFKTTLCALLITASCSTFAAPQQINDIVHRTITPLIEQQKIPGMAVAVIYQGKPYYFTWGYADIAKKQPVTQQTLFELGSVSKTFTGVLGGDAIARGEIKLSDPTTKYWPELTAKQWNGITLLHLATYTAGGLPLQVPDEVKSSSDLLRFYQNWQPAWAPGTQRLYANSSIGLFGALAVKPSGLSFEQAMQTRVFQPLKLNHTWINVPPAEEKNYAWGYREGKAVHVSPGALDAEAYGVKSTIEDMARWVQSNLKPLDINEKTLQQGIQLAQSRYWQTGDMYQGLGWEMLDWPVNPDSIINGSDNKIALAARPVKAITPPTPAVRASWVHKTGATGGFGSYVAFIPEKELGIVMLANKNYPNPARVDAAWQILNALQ
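AmpC, 20 mM phosphate pH 7.0; 15 min cpd preinc, RT; start with nitrocefin (800 uM stock); A480 kinetic read, 20 s intervals, 4 min. No-enzyme wells = negative control.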
SmPrx2 inh: Schistosoma Mansoni Peroxiredoxins (Prx2) | actives 0.07% (n = 65,000) | Schistosoma mansoni peroxiredoxin 2 (Prx2) | S. mansoni Prx2 activity coupled to TGR/GSH (TGR is thioredoxin glutathione reductase), NADPH fluorescence loss, qHTS | Potency, µM
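Coupled assay in which S. mansoni TGR passes NADPH reducing equivalents via glutathione to Prx2, which reduces H2O2. Compounds were preincubated 15 min at room temperature with 25 nM TGR/50 nM Prx2 mix. Kinetic NADPH fluorescence loss (ex 365/em 450 nm) was monitored.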
AmpC inh det: Promiscuous and Specific Inhibitors of AmpC Beta-Lactamase (assay with detergent); P00811; purified AmpC, nitrocefin hydrolysis with detergent; Potency, µM (highest dose often 28.7 µM), without a hit: at the top dose activity change, negative = inhibition; actives 0.09% (n = 71,000); AID 584, 2007; active = well fitted curve in the direction sought with a large enough effect; inconclusive = small, poorly fitted or top-dose-only effect; note: % is set by controls: 0 for no effect and ±100 for the full control effect
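E. coli AmpC (5.3 nM) in 20 mM phosphate pH 7.0 with 0.01% Triton X-100, preincubated 15 min RT with compound; nitrocefin (2 uL of 800 uM stock) hydrolysis followed by 480 nm absorbance every 20 s over 4 min.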
Anthrax LT inh: qHTS Assay for Anthrax Lethal Toxin Internalization | Cells, anthrax lethal toxin internalization, FRET ratio (460/530) | Potency, µM (highest dose often 40 µM), for inactives: top-dose activity change, negative = inhibition, usual class: inhibitors | actives 0.67% (n = 70,000) | AID 912, 2007; note: % is set by controls: 0 for no effect and ±100 for the full control effect; nearly all actives have a fitted effect of over 50% in size
Active calls of the source: *; ? = inconclusive; . = not tested or not shown; ! = not confirmed by another sample; [ ] = remark or other dose. Shown are actives, neighbours in structure and some others; about 2.6% of the full set was active somewhere. Unless noted, calls come from the whole dose curve. Potency is the fitted concentration of half-maximal effect.

SMILES | AmpC inh no det | SmPrx2 inh | AmpC inh det | Anthrax LT inh
N#Cc1nc(-c2ccccc2F)oc1N1CCCC1 | 14.1% | >57 | -3.6% | 3.7%
CN(C)c1ncnc2ccc(-c3cccc(C#N)c3)cc12 | ? | >57 | ? | -2.6%
Cc1nccc2c1[nH]c1ccccc12 | 28.9% | >57 | -1.2% | ?
Cn1c(=O)c2c(nc(C(=N)SCC(=O)O)n2C)n(C)c1=O | -9.4%[5.75 µM] | >57 | -2.3%[5.75 µM] | -24.0%[8 µM]
O=C(Cc1coc2cc3c(cc12)CCC3)OCc1cc(=O)n2c(n1)sc1ccccc12 | 10µM* | >57 | -0.5% | -0.3%
CCOC(=O)N1CCC(NC(=O)C2CCCN(S(C)(=O)=O)C2)CC1 (centres undefined) | -5.9% | >57 | -4.4% | ?
CC(C)(C)C(=O)COC(=O)c1cccc(NC(=O)c2ccco2)c1 | 10.2% | >57 | -5.8% | -9.8%
Clc1ccc(-n2nnnc2SCc2c(-c3ccccc3)nc3sccn23)cc1 | 12.6µM* | >57 | -1.7% | -9.8%
CN(C)c1ccc2c(c1)OC(N)=C(C#N)C2c1cccc(F)c1 (centres undefined) | 1.6% | . | -2.4% | 6.31µM*
O=c1oc2ccccc2n1CCn1c2ccccc2c2nc3ccccc3nc21 | -3.6% | >57 | -3.4% | 8.9%
O=C(CCN1C(=O)C2C3C=CC(C3)C2C1=O)NCCc1ccccc1 (centres undefined) | 16.7% | >57 | -3.5% | -9.5%
CNC(=O)c1ccc2snnc2c1 | 3.98µM*[single pt active] | >57 | 9.6% | 2.6%
CS(=O)(=O)Nc1cccc(-c2cc(NCc3cccs3)ncn2)c1 | 2.4% | >57 | 10.6% | 5.8%
CCOC(=O)c1c(CN(CC)CC)oc2cc(Br)c(O)cc12 | 3.98µM*[single pt active] | >57 | 8.0% | ?
Cc1ccc(S(=O)(=O)N(CC(O)CN2CCCCC2)c2ccccc2)cc1 (centres undefined) | 3.98µM*[single pt active] | >57 | 11.7% | 8.1%
Oc1c(Cl)ccc(Cl)c1Cl | -6.0% | . | 7.2% | 0.4%
O=C(Nc1ccc2nc(C3CC3)n(Cc3ccc(F)cc3)c(=O)c2c1)c1ccco1 | 37.6% | >57 | 3.0% | -18.3%
COc1ccc(Oc2ncc3nc(C)c(=O)n(Cc4cccc(OC)c4)c3n2)cc1 | 123.5% | >57 | 3.0% | ?
CC(C)C[C@H](N)c1nnc(S(=O)(=O)Cc2cccc(F)c2)o1 | ? | >57 | 2.51µM* | ?
C[C@@H]1C=CCC(=O)OC[C@H](C)C(=O)OC[C@H]2O[C@H]1C=C[C@@H]2O | . | . | . | 2.4%[8 µM]
CC(C)NCC[C@@H](O)c1cc2ccccc2o1 | -5.3%[5.75 µM] | >57 | -2.7%[5.75 µM] | -9.5%[8 µM]
COc1ccc(N(C)C(=O)c2ccc3snnc3c2)cc1 | 3.98µM*[single pt active] | >57 | 11.1% | -4.1%
CC(=O)SC[C@@H](Cc1ccccc1)C(=O)NCC(=O)OCc1ccccc1 | 17.4%[12.8 µM] | >57 | -1.1%[12.8 µM] | -0.4%[3.58 µM]
COc1ccc2cc3cc(C(=O)NCc4ccc5c(c4)OCO5)oc3nc2c1 | 2.6% | >57 | -2.4% | 8.9%
O=C(c1ccc2c(=O)n(Cc3ccc4c(c3)OCO4)c(=S)[nH]c2c1)N1CCCCC1 | 15.8µM*[single pt active] | >57 | 11.4% | 0.9%
SMILES | AmpC inh no det | SmPrx2 inh | AmpC inh det | Anthrax LT inh
Cc1ccc(Cn2ccc(NC(=O)c3cc(CC(C)C)on3)n2)cc1 | 3.98µM*[single pt active] | >57 | 7.9% | ?
N#C/C(=C\c1ccc(O)c(O)c1)C(=O)NCCCc1ccccc1 | 0.2µM*! | >57 | -1.5% | ?
CC(=O)OCC1=C(C(=O)O)N2C(=O)[C@@H](NC(=O)Cc3cccs3)[C@@H]2SC1 | -8.5%[12.8 µM] | >57 | -7.6%[12.8 µM] | -2.7%[3.58 µM]
O=C(c1cc(C(F)(F)F)cc(C(F)(F)F)c1)N1CCC2(CC1)CN(Cc1ccncc1)C2 | 74.3% | >57 | -3.4% | ?
Oc1ccc(Cl)cc1Cc1ccccc1 | -19.2% | . | 4.0% | ?
O=C(CCOc1ccccc1)OCC(=O)c1cc2ccccc2o1 | 0.631µM* | >57 | -2.7% | -5.0%
O=C(NCCN1CCOCC1)N1CCOCC1 | -16.9% | >57 | 1.5% | -1.0%
